Screening results (PubChem)
HCV inhibitor: blocks hepatitis C virus | Huh7.5.1 HCVcc-Cre infection, luciferase reporter, 44 h | Potency, µM (highest dose often 41.8 µM), for the others: top-dose activity change, negative = inhibition, most hits filed as inhibitors | 340,000 tested, 3.4% active; active = well fitted inhibition curve with a large enough effect; inconclusive = small, poorly fitted or top-dose-only effect, or another doubt; inactive = no such curve, though single readings can be large or run the other way
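Cells (1,000/well) were plated 4 h before compound, then infected with HCVcc-Cre virus (~0.5 moi). After 44 h further culture, infection was read as luciferase luminescence following a 15 min substrate incubation at room temperature.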
FMDV inh: foot and mouth disease virus antiviral activity; FMDV antiviral cell-based qHTS; 410,000 tested, 1.2% active; Potency, µM (doses to about 57.9 µM), for inactives: at the top dose activity change, negative = inhibition, usual class: inhibitors; AID 1159524; calls by dose curve; tested in HEK293T cells; note: read-out not given here; nearly all actives have a fitted effect of over 45% in size
VACV Venus inh: inhibitors of vaccinia virus (Venus reporter); Potency, µM (series often up to 36.5 µM), without a hit: top-dose activity change, negative = inhibition, hits mostly inhibitors; 330,000 tested, 0.46% active; Vaccinia virus Venus reporter expression, fluorescence; calls by dose curve; tested in A549 cells; note: nearly all actives have a fitted effect of over 30% in size
VACV mCherry inh: vaccinia inhibition (mCherry reporter); Vaccinia virus mCherry reporter infection, fluorescence; Potency, µM (top dose mostly 36.5 µM), for inactives: at the top dose activity change, negative = inhibition, usual class: inhibitors; 310,000 tested, 0.63% active; calls by dose curve; tested in A549 cells; note: nearly all actives have a fitted effect of over 35% in size
Marburg entry inh: blocks Marburg virus binding to or entry into cells | Marburg virus pseudotyped entry inhibition, cell reporter | Potency, µM (titrated, usually from 37.8 µM), for inactives: at the top dose activity change, negative = inhibition, hits mostly inhibitors | 300,000 tested, 1.8% active | AID 540276; calls by dose curve; tested in HEK293 cells
Lassa entry inh: Lassa virus entry inhibition. Potency, µM (titrated, usually from 37.9 µM), for the others: at the top dose activity change, negative = inhibition, actives largely listed as inhibitors. Lassa virus pseudotype entry inhibition, cell reporter. 300,000 tested, 1.2% active; calls by dose curve; tested in HEK293 cells; note: nearly all actives have a fitted effect of over 50% in size
* marks the source's active call; other numbers are inactive results; [ ] = remark or other dose. Rows were chosen to be rich in hits. Some 5.3% of all compounds tested hit in one or more screens of this group. % is set by controls: 0 for no effect and ±100 for the full control effect; potency is the fitted concentration of half-maximal effect.

Screening Cc1noc(C)c1CSc1ccccc1C(=O)N1CCN(c2ccccc2)CC1 returned HCV inhibitor -4%, FMDV inh inconclusive, VACV Venus inh -11%, VACV mCherry inh -18%, Marburg entry inh -13% and Lassa entry inh 10µM*.
`CCc1nc(N=Nc2c(O)[nH]c3ccccc23)c2c3c(sc2n1)CCC3` gave HCV inhibitor inconclusive, FMDV inh 9%, VACV Venus inh 10µM*, VACV mCherry inh 16µM*, Marburg entry inh -13% and Lassa entry inh -1%.
Screening CC(C(=O)NC1CCCCCC1)N(c1ccccc1)S(C)(=O)=O (centres undefined) returned HCV inhibitor 0%, FMDV inh 14%, VACV Venus inh 0%, VACV mCherry inh -12%, Marburg entry inh 8.2µM* and Lassa entry inh -2%.
`COc1ccc(Nc2nc(-c3ccccc3O)nc3ccccc23)cc1` gave HCV inhibitor inconclusive, FMDV inh inconclusive, VACV Venus inh inconclusive, VACV mCherry inh inconclusive, Marburg entry inh inconclusive and Lassa entry inh -21%.
For CCCCN(CC)Cc1ccc(CNC(=O)Nc2ccc(F)cc2)o1 the results were HCV inhibitor 11µM*, FMDV inh -25%, Marburg entry inh 2% and Lassa entry inh 6%.
`CN1C2CCC1CC(OC(=O)c1cc(Cl)cc(Cl)c1)C2` (centres undefined) gave HCV inhibitor 14µM*, FMDV inh inconclusive, VACV Venus inh -14%, Marburg entry inh 7.1µM* and Lassa entry inh inconclusive.
For COc1cc(C(=O)/C=C/c2cccnc2)c([N+](=O)[O-])cc1OC the results were HCV inhibitor inconclusive, FMDV inh 14µM*, VACV Venus inh 11µM* and VACV mCherry inh 13µM*.
Screening Cc1ccc(C(=O)Sc2cccccc2=O)cc1 returned HCV inhibitor -11%, FMDV inh 0%, VACV Venus inh 1.8µM*, VACV mCherry inh 1µM*, Marburg entry inh inconclusive and Lassa entry inh inconclusive.
For Cc1cc(C(=O)CCl)c(C)n1CCc1ccc(Cl)cc1 the results were HCV inhibitor 10µM*, FMDV inh 22µM*, VACV Venus inh -16%, VACV mCherry inh -12%, Marburg entry inh inconclusive and Lassa entry inh inconclusive.
`FC(F)(F)c1cccc(C2NCc3ccccc3-n3cccc32)c1` (centres undefined) gave HCV inhibitor 2%, FMDV inh -18%, VACV Venus inh -25%, VACV mCherry inh inconclusive, Marburg entry inh inconclusive and Lassa entry inh 11µM*.
For CCCS(=O)(=O)NCc1c(C)ncc2c1CCN(C(=O)c1cccc(C(F)(F)F)c1)C2 the results were FMDV inh -16%, VACV Venus inh 0% and VACV mCherry inh -9%.
`COc1ccc(CN2CCN(C(C)=O)CC2)cc1OC1CCN(C(=O)c2ccc3ccccc3n2)CC1` gave FMDV inh 12%, VACV Venus inh 6% and VACV mCherry inh -4%.
Screening CC(=O)C1=C(c2ccccc2)NC(=O)NC1c1ccc(O)c(Cl)c1 (centres undefined) returned HCV inhibitor 0%, FMDV inh -18%, VACV Venus inh -12%, VACV mCherry inh inconclusive, Marburg entry inh -5%[46.1 µM] and Lassa entry inh -15%[46.1 µM].
`Cc1csc(=O)n1CCC(=O)OCC(=O)c1c(N)n(CC(C)C)c(=O)n(C)c1=O` gave HCV inhibitor inconclusive, FMDV inh inconclusive, VACV Venus inh -23%, VACV mCherry inh -7%, Marburg entry inh inconclusive and Lassa entry inh -13%.
For CCC(C)(C)NC(=O)C(c1ccc(C)cc1)N(Cc1cccs1)C(=O)c1ccc2c(c1)OCCO2 (centres undefined) the results were HCV inhibitor -19%, FMDV inh -22%, VACV Venus inh -11%, VACV mCherry inh -21%, Marburg entry inh 15µM* and Lassa entry inh inconclusive.
`Cc1cc(OC(C)C(=O)NCc2cccnc2)c2c(C)c(Cc3ccccc3)c(=O)oc2c1` (centres undefined) gave HCV inhibitor 13µM* and FMDV inh 5%.
`CCN(CC)c1ccc(C(NC(=O)C(C)C)c2ccc3cccnc3c2O)cc1` (centres undefined) gave FMDV inh -22%, VACV Venus inh inconclusive and VACV mCherry inh inconclusive.
O=C(CSc1cn(CCNC(=O)c2cccc(C(F)(F)F)c2)c2ccccc12)Nc1ccc2c(c1)OCCO2 was read as FMDV inh 25µM*, VACV Venus inh inconclusive, VACV mCherry inh inconclusive, Marburg entry inh inconclusive and Lassa entry inh inconclusive.
For O=C(Nc1ccc(S(=O)(=O)Nc2ccc(Cl)cc2)cc1)C1CCCO1 (centres undefined) the results were HCV inhibitor 22µM*, FMDV inh 2%, Marburg entry inh -14% and Lassa entry inh inconclusive.
Screening CCOC(=O)c1ccc(NC(=S)N(CCCN2CCCCC2)Cc2ccco2)cc1 returned HCV inhibitor inconclusive, FMDV inh -2%, VACV Venus inh -15%, VACV mCherry inh -15%, Marburg entry inh 13µM* and Lassa entry inh -17%.
`CCCCC[C@H]1C[C@@H](CC#CCN2CCOCC2)C(=O)O1` gave Marburg entry inh 10%.
`Cc1cccc(CNC(=O)c2cc(S(=O)(=O)N3CCOCC3)cn2C)c1` gave HCV inhibitor 19%, FMDV inh -9%, VACV Venus inh -17%, VACV mCherry inh -10%, Marburg entry inh 25%[46.1 µM] and Lassa entry inh -4%[46.1 µM].
For Cc1ccc(C(C)C)cc1OCC(=O)Nc1nnc(C2CC2)s1 the results were HCV inhibitor -23%, FMDV inh -14%, VACV Venus inh 14%, VACV mCherry inh 2µM*, Marburg entry inh inconclusive and Lassa entry inh inconclusive.
For CC(=O)Nc1cc(C(=O)N2CCN(c3ccccc3)CC2C)cc2ncn(CCc3ccccn3)c12 (centres undefined) the results were FMDV inh 0%, VACV Venus inh 9% and VACV mCherry inh 2%.
Screening COC(=O)c1ccccc1NCc1cc(=O)oc2cc(O)c(O)cc12 returned HCV inhibitor -20%, FMDV inh -9%, VACV Venus inh inconclusive, VACV mCherry inh 7.1µM*, Marburg entry inh inconclusive and Lassa entry inh inconclusive.
For Cc1nc([N+](=O)[O-])c(Br)n1Cc1ccc(Cl)c(Cl)c1 the results were HCV inhibitor inconclusive and FMDV inh 18µM*.
`COc1cc(N(C)C)ccc1/C=C1\C=Cc2ccccc21` gave VACV Venus inh -18% and VACV mCherry inh 21%.
`Cc1ccc(S(=O)(=O)NC2c3cccc4cccc(c34)C2Sc2nncn2C)cc1` (centres undefined) gave HCV inhibitor -1%, FMDV inh 11%, VACV Venus inh -10%, VACV mCherry inh -22%, Marburg entry inh inconclusive and Lassa entry inh inconclusive.
CN(CC(=O)Nc1ccc(F)cc1)C(=O)c1cccc(S(=O)(=O)N2CCN(c3ccccc3)CC2)c1 was read as HCV inhibitor -42%, FMDV inh inconclusive, VACV Venus inh -25%, VACV mCherry inh -26%, Marburg entry inh inconclusive and Lassa entry inh -21%.
`N#Cc1c(F)cccc1NCc1cccnc1` gave HCV inhibitor inconclusive, FMDV inh -17%, VACV Venus inh -12%, VACV mCherry inh -21%, Marburg entry inh 10% and Lassa entry inh inconclusive.
